For some assays here: Entries with a potency or affinity are not part of this list.
Key:
Design in all cases: scale not given: direction of the effect not stated beside the values
[1] = molecular target: Protein translocase subunit SecA (Escherichia coli (strain K12)) (UniProt P10408); test: Assay to Identify E. coli SecA ATPase Inhibitors; type: functional; details: 30 µM
[2] = molecular target: T1, Ubiquitin-activating enzyme e1, putative (Leishmania donovani (strain BPK282A1)) (UniProt E9BSI1); test: Leishmania donovani Ubiquitin Activating Enzyme (LdE1); type: functional; details: 30 µM
T1 sequence (whole entry): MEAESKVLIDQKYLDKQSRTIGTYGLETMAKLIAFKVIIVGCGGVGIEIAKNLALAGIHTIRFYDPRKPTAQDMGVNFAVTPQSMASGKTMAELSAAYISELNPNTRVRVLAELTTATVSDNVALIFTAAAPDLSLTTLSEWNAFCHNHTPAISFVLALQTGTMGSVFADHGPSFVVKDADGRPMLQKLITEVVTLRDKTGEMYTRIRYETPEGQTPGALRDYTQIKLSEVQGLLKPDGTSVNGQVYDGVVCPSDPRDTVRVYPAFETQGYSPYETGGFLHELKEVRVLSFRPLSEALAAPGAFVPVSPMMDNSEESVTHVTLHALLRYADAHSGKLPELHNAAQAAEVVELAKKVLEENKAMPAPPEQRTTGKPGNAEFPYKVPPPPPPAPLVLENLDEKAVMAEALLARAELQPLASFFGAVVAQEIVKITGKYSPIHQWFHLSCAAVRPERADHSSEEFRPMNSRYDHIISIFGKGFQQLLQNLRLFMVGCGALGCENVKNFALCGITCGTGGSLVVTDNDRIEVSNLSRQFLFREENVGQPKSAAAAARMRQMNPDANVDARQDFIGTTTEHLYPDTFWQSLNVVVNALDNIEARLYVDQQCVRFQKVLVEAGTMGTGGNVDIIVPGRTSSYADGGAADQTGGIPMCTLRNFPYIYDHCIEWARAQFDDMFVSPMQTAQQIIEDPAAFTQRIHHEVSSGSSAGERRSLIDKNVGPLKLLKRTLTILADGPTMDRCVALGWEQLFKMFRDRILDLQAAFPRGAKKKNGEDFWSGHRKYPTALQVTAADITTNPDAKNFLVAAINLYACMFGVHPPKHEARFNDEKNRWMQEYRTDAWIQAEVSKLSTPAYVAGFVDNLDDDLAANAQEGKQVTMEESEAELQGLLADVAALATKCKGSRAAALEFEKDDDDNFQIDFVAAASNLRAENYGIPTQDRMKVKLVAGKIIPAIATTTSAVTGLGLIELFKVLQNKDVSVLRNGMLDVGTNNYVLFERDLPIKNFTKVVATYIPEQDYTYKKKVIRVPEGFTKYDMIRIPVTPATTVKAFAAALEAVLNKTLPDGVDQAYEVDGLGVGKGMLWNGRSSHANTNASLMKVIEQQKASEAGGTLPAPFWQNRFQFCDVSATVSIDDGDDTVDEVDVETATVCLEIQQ

[3] = molecular target: AMP-activated protein kinase, AMPK (Homo sapiens) (UniProt P54646+O43741+P54619+Q9UGJ0+Q9Y478+Q13131+Q9UGI9); test: AMP-dependent Kinase enzyme assay. An in vitro enzyme assay that detects ADP turnover that is directly proportional to AMPK activity. This uses naive AMPK that is activated during the assay with MK-8722; type: functional; details: 30 µM
[4] = molecular target: Sialic acid-binding Ig-like lectin 9 (Homo sapiens) (UniProt Q9Y336); test: Hs-Siglec9 ALPHAscreen SOP 20170721; details: 10 µM
Trypanosoma cruzi = test: Trypanosoma cruzi phosphomannomutase and mannose-1-phosphate guanylyltransferase assay; type: functional; details: 10 µM
[5] = molecular target: T2, Arginase-2, mitochondrial (Homo sapiens) (UniProt P78540); test: in vitro enzyme assay to detect the production of urea directly proportional to the activity of Arginase II; type: functional; details: 33.3 µM; also: in the data most compounds retested in dose-response had high values
T2 sequence (whole entry): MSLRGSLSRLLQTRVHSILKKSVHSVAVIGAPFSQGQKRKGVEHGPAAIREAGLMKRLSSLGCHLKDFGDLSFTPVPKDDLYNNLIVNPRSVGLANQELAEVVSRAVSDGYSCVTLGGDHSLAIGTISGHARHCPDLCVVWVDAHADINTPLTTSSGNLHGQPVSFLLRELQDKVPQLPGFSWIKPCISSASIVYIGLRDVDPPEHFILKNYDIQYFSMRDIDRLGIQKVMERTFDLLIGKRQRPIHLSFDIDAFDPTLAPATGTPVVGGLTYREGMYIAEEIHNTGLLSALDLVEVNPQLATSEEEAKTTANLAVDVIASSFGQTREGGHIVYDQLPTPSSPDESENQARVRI

[6] = molecular target: T3, Proteasome subunit beta (Trypanosoma cruzi) (UniProt O96673); test: Trypanosoma cruzi proteasome chymotrypsin-like activity (TcProtChymo) assay.; also: in the data most compounds retested in dose-response had high values; type: functional; details: 9.37 µM
T3 sequence (whole entry): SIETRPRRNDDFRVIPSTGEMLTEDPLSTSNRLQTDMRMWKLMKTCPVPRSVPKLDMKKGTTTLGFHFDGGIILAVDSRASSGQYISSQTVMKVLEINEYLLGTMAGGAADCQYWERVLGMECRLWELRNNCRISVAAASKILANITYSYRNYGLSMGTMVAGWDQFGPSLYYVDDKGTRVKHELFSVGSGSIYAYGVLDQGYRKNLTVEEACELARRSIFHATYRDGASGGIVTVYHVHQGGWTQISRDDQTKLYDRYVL

Homo sapiens = species on record: Homo sapiens; test: To identify inhibition of the IFN signalling (Jak-Stat) pathway via expression of an eGFP reporter gene under the control of an IFN-stimulated response element (ISRE) containing MxA promoter.; type: functional; details: 30 µM
[7] = molecular target: T4, Tyrosyl-tRNA synthetase, putative (Trypanosoma cruzi (strain CL Brener)) (UniProt Q4DSP6); test: Trypanosoma cruzi tyrosyl tRNA synthetase (TcYRS) _High Tyrosine SOP; type: functional; details: 30 µM; also: in the data most compounds retested in dose-response had high values
T4 sequence (whole entry): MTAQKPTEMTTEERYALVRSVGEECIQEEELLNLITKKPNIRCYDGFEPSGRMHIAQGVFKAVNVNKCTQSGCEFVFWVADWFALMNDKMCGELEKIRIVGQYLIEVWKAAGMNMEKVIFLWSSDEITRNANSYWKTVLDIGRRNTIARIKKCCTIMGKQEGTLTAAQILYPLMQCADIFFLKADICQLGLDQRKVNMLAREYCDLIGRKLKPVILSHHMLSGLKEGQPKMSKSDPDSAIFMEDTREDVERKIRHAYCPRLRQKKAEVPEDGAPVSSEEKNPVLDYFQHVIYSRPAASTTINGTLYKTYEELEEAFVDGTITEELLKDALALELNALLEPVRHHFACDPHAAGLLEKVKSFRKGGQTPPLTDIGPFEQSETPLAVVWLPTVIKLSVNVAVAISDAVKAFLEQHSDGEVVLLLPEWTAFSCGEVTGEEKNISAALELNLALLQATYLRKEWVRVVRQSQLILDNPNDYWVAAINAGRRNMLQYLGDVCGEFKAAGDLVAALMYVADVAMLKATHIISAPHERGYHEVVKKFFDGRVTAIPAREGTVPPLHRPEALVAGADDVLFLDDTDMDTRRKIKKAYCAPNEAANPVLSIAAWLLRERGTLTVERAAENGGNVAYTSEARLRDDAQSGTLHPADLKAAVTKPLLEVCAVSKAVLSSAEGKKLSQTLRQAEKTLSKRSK

[8] = molecular target: T4, Tyrosyl-tRNA synthetase, putative (Trypanosoma cruzi (strain CL Brener)); test: Trypanosoma cruzi tyrosyl tRNA synthetase (TcYRS) SOP; type: functional; details: 30 µM
[9] = molecular target: Chromo domain-containing protein 1 (Saccharomyces cerevisiae (strain ATCC 204508 / S288c) (Baker's yeast)) (UniProt P32657); test: ScCHD-1 Enzyme Inhibition Assay; type: functional; details: 30 µM; also: in the data most compounds retested in dose-response had high values
Chain of Chromo domain-containing protein 1 (Saccharomyces cerevisiae (strain ATCC 204508 / S288c) (Baker's yeast)) (P32657 whole entry, the tested form may be a part): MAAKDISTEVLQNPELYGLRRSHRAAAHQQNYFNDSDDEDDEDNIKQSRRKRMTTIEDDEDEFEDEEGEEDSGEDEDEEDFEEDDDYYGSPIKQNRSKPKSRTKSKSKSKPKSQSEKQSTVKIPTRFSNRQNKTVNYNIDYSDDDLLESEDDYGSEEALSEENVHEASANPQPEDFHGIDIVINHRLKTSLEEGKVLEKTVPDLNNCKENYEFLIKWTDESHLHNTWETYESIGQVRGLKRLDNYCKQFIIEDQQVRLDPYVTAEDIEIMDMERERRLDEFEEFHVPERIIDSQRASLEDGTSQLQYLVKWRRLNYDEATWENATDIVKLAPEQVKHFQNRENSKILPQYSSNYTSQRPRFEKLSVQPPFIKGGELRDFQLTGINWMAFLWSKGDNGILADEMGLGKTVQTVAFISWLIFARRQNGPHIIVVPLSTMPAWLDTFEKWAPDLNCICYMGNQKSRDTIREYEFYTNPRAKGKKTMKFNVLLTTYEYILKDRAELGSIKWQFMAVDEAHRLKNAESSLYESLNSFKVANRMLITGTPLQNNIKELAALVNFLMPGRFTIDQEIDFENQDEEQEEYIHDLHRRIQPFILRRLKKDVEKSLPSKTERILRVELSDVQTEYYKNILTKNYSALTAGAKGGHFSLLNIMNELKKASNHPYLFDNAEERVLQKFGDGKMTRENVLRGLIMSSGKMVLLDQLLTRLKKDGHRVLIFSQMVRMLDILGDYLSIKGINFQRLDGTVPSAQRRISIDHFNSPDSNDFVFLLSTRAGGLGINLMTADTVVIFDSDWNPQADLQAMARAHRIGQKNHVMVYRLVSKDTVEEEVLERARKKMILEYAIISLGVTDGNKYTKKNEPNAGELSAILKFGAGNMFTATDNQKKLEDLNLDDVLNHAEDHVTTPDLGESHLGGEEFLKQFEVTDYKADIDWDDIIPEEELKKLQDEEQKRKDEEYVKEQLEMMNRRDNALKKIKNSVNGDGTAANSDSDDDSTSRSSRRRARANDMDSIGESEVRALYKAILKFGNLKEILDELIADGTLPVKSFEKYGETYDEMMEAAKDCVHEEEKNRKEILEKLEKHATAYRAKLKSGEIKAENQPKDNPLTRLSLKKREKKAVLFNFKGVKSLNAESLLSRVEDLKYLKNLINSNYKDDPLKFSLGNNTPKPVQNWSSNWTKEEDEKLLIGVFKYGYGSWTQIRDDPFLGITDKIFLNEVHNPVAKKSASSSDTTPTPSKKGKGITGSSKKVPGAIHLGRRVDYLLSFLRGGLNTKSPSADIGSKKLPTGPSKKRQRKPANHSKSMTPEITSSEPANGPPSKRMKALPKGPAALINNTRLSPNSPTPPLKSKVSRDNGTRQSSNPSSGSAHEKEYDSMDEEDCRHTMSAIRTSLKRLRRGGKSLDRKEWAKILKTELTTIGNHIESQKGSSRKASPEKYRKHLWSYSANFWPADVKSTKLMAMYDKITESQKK

Chain of Sialic acid-binding Ig-like lectin 9 (Homo sapiens) (Q9Y336 whole entry): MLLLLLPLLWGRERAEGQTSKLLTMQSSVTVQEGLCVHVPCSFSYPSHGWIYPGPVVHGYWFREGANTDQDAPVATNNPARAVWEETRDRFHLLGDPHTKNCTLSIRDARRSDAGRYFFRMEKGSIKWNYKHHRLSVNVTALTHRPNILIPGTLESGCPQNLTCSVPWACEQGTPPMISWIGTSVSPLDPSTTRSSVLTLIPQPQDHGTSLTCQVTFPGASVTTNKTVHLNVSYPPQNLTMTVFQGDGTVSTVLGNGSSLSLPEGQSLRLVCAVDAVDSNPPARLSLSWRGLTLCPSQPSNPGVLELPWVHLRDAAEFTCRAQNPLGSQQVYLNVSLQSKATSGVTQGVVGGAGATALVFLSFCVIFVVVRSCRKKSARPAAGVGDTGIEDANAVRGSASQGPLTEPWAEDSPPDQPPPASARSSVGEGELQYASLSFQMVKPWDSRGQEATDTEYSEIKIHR
Chain of Protein translocase subunit SecA (Escherichia coli (strain K12)) (P10408 whole entry): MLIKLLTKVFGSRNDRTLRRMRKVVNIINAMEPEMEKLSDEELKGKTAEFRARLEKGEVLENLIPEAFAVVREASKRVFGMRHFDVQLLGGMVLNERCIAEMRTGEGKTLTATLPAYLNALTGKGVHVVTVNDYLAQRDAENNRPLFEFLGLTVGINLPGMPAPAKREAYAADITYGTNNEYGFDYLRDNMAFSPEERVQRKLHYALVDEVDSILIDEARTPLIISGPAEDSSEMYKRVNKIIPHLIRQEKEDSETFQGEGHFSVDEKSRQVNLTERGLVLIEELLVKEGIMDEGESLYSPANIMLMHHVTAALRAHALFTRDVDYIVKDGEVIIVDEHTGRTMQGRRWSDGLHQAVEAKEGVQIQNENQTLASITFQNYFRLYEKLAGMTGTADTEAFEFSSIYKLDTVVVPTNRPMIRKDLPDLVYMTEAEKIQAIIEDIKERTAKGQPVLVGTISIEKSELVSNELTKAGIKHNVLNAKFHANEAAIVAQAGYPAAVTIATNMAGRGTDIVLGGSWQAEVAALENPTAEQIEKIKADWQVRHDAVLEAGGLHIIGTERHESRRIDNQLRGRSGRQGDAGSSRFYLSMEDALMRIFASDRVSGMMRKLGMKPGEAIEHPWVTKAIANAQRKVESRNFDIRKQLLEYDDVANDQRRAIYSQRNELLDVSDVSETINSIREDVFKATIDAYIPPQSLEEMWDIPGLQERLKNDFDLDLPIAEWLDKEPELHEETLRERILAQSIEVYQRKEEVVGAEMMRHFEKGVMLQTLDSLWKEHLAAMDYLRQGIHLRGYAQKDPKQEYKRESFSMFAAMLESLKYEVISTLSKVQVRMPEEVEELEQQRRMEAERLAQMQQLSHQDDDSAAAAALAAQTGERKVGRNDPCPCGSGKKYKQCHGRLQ

Structure (SMILES) | Percent Effect [1] [%] | Percent Effect [2] [%] | Percent Effect [3] [%] | Percent Effect [4] [%] | Percent Effect (Trypanosoma cruzi) [%] | Percent Effect [5] [%] | Percent Effect [6] [%] | Percent Effect (Homo sapiens) [%] | Percent Effect [7] [%] | Percent Effect [8] [%] | Percent Effect [9] [%]
O=C1CC[C@H]2[C@H](CCN2C(=O)C2CCCO2)N1Cc1ccncc1 (some centres not stated) | -2.88 | 22.7 | -8.21 | -5.26 | 2.36 | -8.63 | 14.1 | 12.9 | 1.06 | 7.69 | -8.01
CC(=O)c1cccc(OCCCC(=O)N(C)Cc2cccc(O)c2)c1 | -2.9 | 2.7 | 5.1 | 4.56 | 0.193 | 4.29 | 3.28 | 8.19 | -0.529 | 0 | -3.66
Cc1nn(C)c(N(C)C)c1CNCc1ccccc1CN(C)C | -1.22 | 24.1 | -13.2 | -7.18 | -1.54 | -6.24 | 15.9 | -0.0229 | 1.04 | 2.53 | -30.7
CCCSCC(=O)NS(=O)(=O)c1ccc2c(c1)OCCO2 | -2.66 | -2.63 | 5.73 | 7.23 | 1.5 | 3.45 | 2.34 | -0.713 | 1.47 | 0 | -4.12
CC(NC(=O)NCCn1ccnc1)c1ccc2c(c1)NC(=O)CO2 (configuration not stated) | -4.14 | 10.1 | 1.48 | 0.18 | -7.65 | -1.52 | -0.409 | 17.8 | 0.493 | 13.9 | -1.54
CCn1cc(N2Cc3nc(N4CCOCC4)ncc3C2=O)cn1 | -4.68 | 17.3 | -4.89 | 0.208 | 0.786 | -9.33 | 4.44 | -2.82 | 2.12 | 5.13 | -15.2
COc1c(C2CCCN2C(=O)c2cc(Cl)c[nH]2)c(C)nn1C (configuration not stated) | -5.79 | 5.41 | 4.66 | -0.555 | -0.781 | 2.08 | 4.31 | -1.4 | 9.9 | -3.66 | -3.93
Cc1nc(N2CCN(C)CC2)ncc1C(=O)N1CCC(O)(CO)CC1 | -6.99 | 5.41 | 51.9 | 4.12 | 2.25 | 0.744 | 0.944 | 9.71 | 6.45 | 13.6 | -3.95
Cn1cc(C(=O)NC2CCN(C(=O)NCC3CCSCC3)CC2)cn1 | -7.28 | 6.33 | 11.5 | 2.29 | -2.15 | 2.37 | 8.75 | 24.4 | 11.5 | 15.2 | 1.7
CNS(=O)(=O)c1ccc(C(=O)NCCc2ccccn2)cc1 | -1.2 | 13.2 | -0.141 | 1.24 | -0.28 | -5.4 | 10.2 | -22.9 | 7.39 | 16.1 | -7.59
CCc1nc(C2CCCN(C(=O)c3cn(C)nc3C)C2)no1 (configuration not stated) | -2.94 | 5.41 | -8.22 | 13.8 | 7.89 | 0.185 | 5.57 | 9 | 3.96 | 13.4 | 65.5
CCc1ccccc1CN1CC[C@@H](NC(=O)c2cccnc2)[C@H](O)C1 | -2.67 | 1.39 | -0.714 | 6.65 | 8.26 | 0 | 12.8 | -21.1 | 3.16 | 10.3 | -3.67
CCn1cc(CN2CCc3nc(N4CCOCC4)nc(O)c3CC2)cn1 | -7.19 | 12.2 | -3.19 | 18.1 | 0.988 | -6.26 | 7.64 | 4.24 | 3.23 | 9.09 | -27.2
Cc1ccc(CN2CCC3(CC(C(=O)NCC4CC4)=NO3)C2)cc1C (configuration not stated) | -4.16 | 2.67 | 7.69 | -4.65 | -4.05 | -64 | 0.684 | 2 | 0 | 7.5 | -7.33
NC(=O)CSCC(=O)N1CCc2cc(Cl)cc(Cl)c2C1 | -5.75 | 15.6 | 4.28 | 36.8 | 6.98 | -57.9 | 9.15 | -7.69 | 3.23 | 8.64 | -8.22
CCC(=O)Nc1ccc2c(c1)CN(C(=O)c1ccco1)CC2 | -1.48 | 15.6 | 8.06 | -13 | -1.48 | -1.94 | 9.4 | 33.1 | 3.17 | 14.1 | -8.67
COC(=O)c1sccc1NC(=O)C1CCCN1C(=O)c1ccco1 (configuration not stated) | -0.782 | -15.3 | 13.2 | -14.9 | -8.84 | -3.53 | 20.4 | 1.28 | -3.16 | 2.56 | -2.51
CCCN(CCO)C(=O)C1CCC(=O)N(CCc2ccc(Cl)cc2)C1 (configuration not stated) | 0.568 | 6.94 | 1.97 | -2.89 | 2.23 | 3.53 | 8.77 | -9.44 | 4.21 | 7.69 | -5.01
COc1ccc2c(O)c(NC(=O)NCC3CC3)cnc2c1 | 1.05 | 14.9 | 9.57 | -7.59 | -1.38 | -4.87 | 14.7 | 7.86 | 2.15 | 9.09 | -11.6
Cc1cc(C)c(CNC(=O)N2CCN(c3cnccn3)CC2)c(=O)[nH]1 | -7.87 | 18.4 | -1.35 | 2.54 | 6.96 | -1.53 | 12.2 | 11.3 | 3.43 | 9.76 | -9.64
CCC(CC)C(CNC(=O)Nc1cc(C)nn1C)N1CCOCC1 (configuration not stated) | -4.23 | 17.7 | 3.07 | -7.11 | 9.54 | -5.32 | 9.75 | 4.35 | 8.37 | 11.4 | -9.76
O=C(Nc1ccc(N2CCCC2)nc1)N1CCc2sccc2C1 | -5.59 | 2.7 | 0.616 | 0.939 | -8.59 | -0.833 | 22.1 | 7.44 | 13.9 | 13.4 | 1.64

From ChEMBL document CHEMBL3988442, “University of Dundee, Small-Polar-MMV Screening Library” (2021)
